Source: PubChem
MbtI inh – MbtI salicylate synthase inhibitors, primary screen, biochemical, fluorescence intensity. P9WFX0. purified MbtI enzyme, fluorescence intensity read-out. inhibition, % (test concentration not listed). 100,000 compounds, 0.89% hits; in the data active = inhibition mostly above about 56%, no sharp cut-off; inactive = mostly below about 77%
AID504770 – growth inhibition of E. coli YBA685, primary screen, V. cholerae RctB inhibitors; E. coli YBA685 rctB-dependent plasmid, OD600 growth, 3 h; hits give low values; z-score (no concentration beside the values); 130,000 compounds, 0.27% hits; AID 504770, 2011; in the data active = z-score below about -2, passing the limit was not always enough
PV pol inh – poliovirus RdRp elongation inhibitors, primary screen, biochemical, fluorescence polarization, total intensity; poliovirus polymerase elongation; hits give low values; % elongation, % (compound at 16.7 µg/mL); 150,000 compounds, 0.66% hits; AID 588519, 2011; in the data active = % elongation below about 90%
Mtb MenB inh – M. tuberculosis MenB inhibitors, primary screen, biochemical, absorbance | 1,4-dihydroxy-2-naphthoyl-CoA synthase (Mycobacterium tuberculosis (strain ATCC 25618 / … | MenB enzyme assay, absorbance read-out | inhibition, % (no concentration beside the values) | 100,000 compounds, 0.43% hits; in the data active = inhibition above about 21%, passing the limit was not always enough
Target sequence (P9WNP5 whole entry, looked up): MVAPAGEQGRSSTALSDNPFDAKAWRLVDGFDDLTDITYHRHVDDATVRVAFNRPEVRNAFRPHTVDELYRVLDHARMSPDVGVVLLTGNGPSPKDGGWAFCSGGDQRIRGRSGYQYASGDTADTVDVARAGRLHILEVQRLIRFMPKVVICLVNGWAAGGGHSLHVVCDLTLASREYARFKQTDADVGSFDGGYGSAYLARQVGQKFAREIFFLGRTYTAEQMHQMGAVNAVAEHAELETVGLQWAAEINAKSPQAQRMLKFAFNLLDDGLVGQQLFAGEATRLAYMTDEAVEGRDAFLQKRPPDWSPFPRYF
Of the large screens only hits and unclear results are named; the others gave an inactive call; ! = a repeat was not active. Rows were chosen to be rich in hits. Some 1.4% of all compounds tested hit in one or more screens of this group.

CN(C)CCOC(=O)COc1ccc(Cl)cc1	Mtb MenB inh 68!
COc1ccc(N2CCN(S(C)(=O)=O)CC2)cc1	Mtb MenB inh 40
O=C(CN1CCN(c2ncnc3scc(-c4ccc(Cl)cc4)c23)CC1)NC1CC1	AID504770 -4.9
C=CCn1c(=S)[nH]c2cc(C(=O)O)ccc2c1=O	none
CN(CC(=O)Nc1ccc(N2CCOCC2)cc1)Cn1nc(Nc2ccccc2F)sc1=S	MbtI inh 98.6
CCOc1ccc(N2C(=O)CC(NCCNC(=O)c3ccc(Cl)cc3)C2=O)cc1 (configuration not stated)	Mtb MenB inh 26.9
O=c1c2c(nc3n1CCC3)sc1c(O)c(Br)ccc12	Mtb MenB inh 37.9
OCCn1nc2c3ccccc3nc-2n(-c2ccccc2)c1=S	PV pol inh 85
CCC(=O)Nc1ccc2nc(C3CC3)n(Cc3ccc(Cl)cc3)c(=O)c2c1	Mtb MenB inh 31
Cc1ccc(O)c(C(=O)c2cnn(C(=O)Cc3csc(C)n3)c2)c1	PV pol inh 86.0
CC(C)(C)CC(C)(C)NC(=O)Nc1cccc(Cl)c1	none
NC1CCN(C(=O)NC2CCCCC2)CC1	Mtb MenB inh 24
CCC(=O)NC(c1ccc(C(C)C)cc1)c1c(O)ccc2ccccc12 (configuration not stated)	none (no result: MbtI inh)
O=C1CSC(=S)N1c1cccc(O)c1	AID504770 -3.1 (no result: MbtI inh, PV pol inh, Mtb MenB inh)
Cc1ccc(N2C(=O)N(CCN3C(=O)c4ccccc4C3=O)C(=O)C2C)cc1 (configuration not stated)	none
O=C(c1cc(O)ccc1O)c1coc2ccc(O)cc12	MbtI inh 99.8
Oc1cc(Cl)c(Cl)cc1O	MbtI inh 102.1, AID504770 -3.45
O=C(O)C1CCN(C(=O)CSc2ncc(C(F)(F)F)cc2Cl)CC1	none
CCOC(=O)CSc1nc(-c2ccccc2)ns1	MbtI inh 52.0
COc1ccc2c(c1)Cc1sc(NC(=O)c3cccc(Cl)c3)nc1-2	PV pol inh 63 (no result: MbtI inh, AID504770, Mtb MenB inh)
c1ccc2c(c1)CCN(Cc1nc3ccccc3[nH]1)C2	none
O=c1c(=Nc2ccc(O)cc2)c(=O)c2ccccc12	PV pol inh 49 (no result: Mtb MenB inh)
COc1ccc(-c2n[nH]c(=S)n2/N=C/c2ccccc2Br)cc1OC	none
Cc1ccc(CSc2nc(N)cc(N)n2)cc1	Mtb MenB inh 36
COc1ccc(C)cc1NC(=O)C(Sc1nnnn1Cc1cccs1)c1ccccc1 (configuration not stated)	none
NNc1ccc(Br)cc1	AID504770 -6.35 (no result: MbtI inh)
Cc1ccc(S(=O)(=O)N(C)c2nc3ccccc3nc2SCC#N)cc1	MbtI inh 98
Cn1cnc(S(=O)(=O)N(Cc2ccccc2)Cc2ccccc2N2CCC(C(=O)O)CC2)c1	PV pol inh 86.0
CCCSc1nc(-c2ccc(OC)cc2)cc(-c2ccccc2OC)c1C#N	PV pol inh 88.0 (no result: MbtI inh, AID504770, Mtb MenB inh)
Cc1ccc(C(c2c(O)[nH]c(=S)[nH]c2=O)N2CCC(C)CC2)cc1 (configuration not stated)	MbtI inh 66
Cc1ccc(-n2c(C)cc(/C=N/NC3CCS(=O)(=O)C3)c2C)cc1 (configuration not stated)	none
Nc1ccc(Oc2ccccc2)cc1	none
O=C(O)C1CSC(c2ccccc2O)=N1 (configuration not stated)	none (no result: PV pol inh, Mtb MenB inh)
CCOc1ccc(NC(=O)c2c(NC(=O)c3ccccc3Br)sc3c2CCC(C)C3)cc1 (configuration not stated)	PV pol inh 78.0 (no result: MbtI inh, AID504770, Mtb MenB inh)
N#CCCN(Cn1c2ccccc2c2ccccc21)c1ccccc1	none
COc1cc2c(C(=O)NC3CCCC(C)C3C)cn(C)c(=O)c2cc1OC (configuration not stated)	none
Cc1c(P(=S)(N2CCOCC2)N2CCOCC2)cc(C#N)n1C	MbtI inh 93.5, PV pol inh 80.0
CSc1nc(NC(N)=S)nc(NC(C)C)n1	MbtI inh 87
COc1ccc(OC)c(-c2nnc3n(Cc4ccc(C)cc4)c(=O)c4ccccc4n23)c1	PV pol inh 64 (no result: MbtI inh, AID504770, Mtb MenB inh)
C/C(Nc1ccccc1)=C1\C(=O)C=C(c2ccco2)CC1c1ccco1 (configuration not stated)	none (no result: MbtI inh)
Oc1ccccc1C(C#Cc1ccccc1)N1CCOCC1 (configuration not stated)	none
Cc1ccccc1N1C(=O)C(O)C(O)C1=O (configuration not stated)	none (no result: PV pol inh, Mtb MenB inh)
COc1ccc(-n2c(-c3ccccc3)csc2=NC(=O)c2ccccc2)cc1	none (no result: Mtb MenB inh)
CSc1s[nH]c(=O)c1C#N	PV pol inh 86.0 (no result: MbtI inh)
NS(=O)(=O)c1ccc(N2C(=O)CSC2=S)cc1	MbtI inh 57.4
O=C(N1CCC(O)(c2cccnc2)CC1)C12CC3CC(CC(C3)C1)C2	Mtb MenB inh 25
O=C1c2ccccc2C(=O)N1CCSC1=Nc2ccccc2C2CC=NN12 (configuration not stated)	Mtb MenB inh 34
COc1ccc(-c2nc(-c3ccc(C(F)(F)F)cc3)no2)cc1OC	none
Cc1ccc(S(=O)(=O)/C=C/C#N)cc1	MbtI inh 79.0, AID504770 -4.8
COc1ccc(N2C(=O)Cc3ccccc3C2=O)cc1	none (no result: MbtI inh, PV pol inh, Mtb MenB inh)
O/N=C/c1nc2cc(Cl)ccc2o1	PV pol inh 76.0
C/C(O)=C(\C#N)P(C)(=O)OC(C)C (configuration not stated)	Mtb MenB inh 41
Brc1ccc(-c2csc(NN=C3CCCC3)n2)cc1	MbtI inh 79.8
Cc1ccc(C(=O)c2ccc(C)c(C)c2)cc1C	none
Cc1c2cnn(-c3ccccc3)c(=O)c2c(C)n1CCCC(=O)N1CCCC1	none (no result: MbtI inh, PV pol inh, Mtb MenB inh)
O=C(CCCc1ccccc1)Nc1scc2c(=O)oc3ccccc3c12	PV pol inh 79 (no result: MbtI inh)
COc1ccc(-c2cn3c(n2)sc2cc(C(=O)NCCCN4CCCCC4)ccc23)cc1	PV pol inh 90 (no result: MbtI inh, AID504770, Mtb MenB inh)
Cc1[nH]c(=S)n(C2CCCCC2)c1C	none
COC(=O)c1c(NC(=O)/C(C#N)=C/c2ccco2)sc(C)c1C	MbtI inh 82.3
COc1cccc(NCc2nnc(SCc3nnc(-c4cc(C)oc4C)o3)n2C2CCCCC2)c1	none
O=C(O)Cc1c(-c2ccc(Cl)cc2)nc2ccccc2c1C(=O)O	none (no result: MbtI inh, PV pol inh, Mtb MenB inh)
CSC1=NC(C)(C)Cc2c(C)cccc21	PV pol inh 90 (no result: MbtI inh)
N#Cc1cc(-c2ccccc2C(F)(F)F)no1	AID504770 -2.6
CC(C)Nc1nc(NC(N)=O)nc(NC(C)C)n1	Mtb MenB inh 62
Cc1cccc(NC2=NCC(=O)N2Cc2ccccc2)c1	PV pol inh 87
Cc1cc(C)cc(OCc2cc(=O)n3c4c(sc3n2)CCCC4)c1	PV pol inh 78 (no result: MbtI inh, AID504770, Mtb MenB inh)
CCOC(=O)C(Cc1ccccc1)C(=O)Nc1ccc(OC)cc1 (configuration not stated)	none
CCN1CCC(N(Cc2ccc(F)cc2)C(=O)Nc2cc(C)ccc2OC)CC1	none
CC(C)C(=O)N(Cc1cccnc1)Cc1cc2ccccc2[nH]c1=O	none
CCOc1ccccc1C1C(C#N)=C(SC)NC(=O)C1C(=O)OC (configuration not stated)	none (no result: MbtI inh, PV pol inh, Mtb MenB inh)
CCOC(=O)Cc1c[nH]c2ccccc12	none
O=c1cc(-c2ccccc2)nc(Nc2nc3ccccc3o2)[nH]1	PV pol inh 68.0
CC1(C)CC(NC(=O)CCCC(=O)O)CC(C)(C)N1	none
COc1ccc(NC(=O)CC2SC(=Nc3ccccc3)N(c3ccccc3)C2=O)cc1 (configuration not stated)	none
CCn1cc(C(=O)O)c(=O)c2cc(F)c(F)cc21	none
COc1ccc(CC(=O)Nc2sc3c(c2C(=O)Nc2ccc(C)cc2)CCCCC3)cc1	PV pol inh 89.0 (no result: MbtI inh, AID504770, Mtb MenB inh)
CCN(CC)/N=N/c1[nH]nc2nc(C)cc(C)c12	AID504770 -7.55 (no result: MbtI inh)
CC1CCc2c(sc3nc(C(C)C)n4c(SCC(=O)NCc5ccco5)nnc4c23)C1 (configuration not stated)	Mtb MenB inh 27
